Experimental data from PubChem BioAssay (Tox21).
Active and inactive are the calls of the source. A call without a number means that no potency is given here. Calls come from the whole dose curve; as a rule, active = well fitted inhibition curve with a large enough effect in the repeat runs (not every such curve was filed as active); inconclusive = weak or mixed curves; inactive = flat fitted curve, though single readings scatter.
Potency is the fitted concentration of half-maximal effect.

Each compound was assayed against Thyrotropin-releasing hormone receptor (Homo sapiens) (UniProt P34981) (assay: qHTS assay to identify small molecule antagonists of the thyrotropin-releasing hormone receptor (TRHR) signaling pathway (AID 1346877)). Conditions: TRHR-HEK293, TRH-induced calcium fluorescence, antagonist mode; series mostly up to 51.3 µM.
Thyrotropin-releasing hormone receptor (Homo sapiens), sequence (P34981 whole entry, looked up): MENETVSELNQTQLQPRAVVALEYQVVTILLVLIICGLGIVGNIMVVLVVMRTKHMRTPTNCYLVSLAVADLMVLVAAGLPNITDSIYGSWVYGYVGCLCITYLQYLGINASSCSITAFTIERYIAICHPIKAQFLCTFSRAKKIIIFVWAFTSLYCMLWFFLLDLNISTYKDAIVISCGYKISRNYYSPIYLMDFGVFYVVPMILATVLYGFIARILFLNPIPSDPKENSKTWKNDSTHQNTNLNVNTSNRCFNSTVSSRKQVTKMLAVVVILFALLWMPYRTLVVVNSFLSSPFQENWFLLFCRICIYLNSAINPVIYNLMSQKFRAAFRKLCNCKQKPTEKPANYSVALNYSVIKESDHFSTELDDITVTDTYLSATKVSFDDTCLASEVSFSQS
Text: National Center for Advancing Translational Sciences [NCATS]
NIH Chemical Genomics Center [NCGC]
U.S. Environmental Protection Agency [EPA]
National Institutes of Environmental Health Sciences [NIEHS]
National Toxicology Program [NTP]
U.S. Food and Drug Administration [FDA]
Thyrotropin-releasing hormone (TRH) receptor (TRHR) is a G-protein-coupled receptor which binds the tripeptide thyrotropin releasing hormone. TRHR is found in the brain and, when bound by TRH, acts (through phospholipase C) to increase intracellular inositol trisphosphate. It plays a crucial role in the anterior pituitary where it controls the synthesis and secretion of thyroid stimulating hormone and prolactin. The TRHR-Hek293 assay is a cell-based assay, and it has the potential to screen G protein-coupled receptors. A compound/drug can either activate (agonist) or suppress (antagonist) GPCRs that can be monitored by levels of intracellular calcium. In this assay, the Tox21 10K compound library was screened to identify potential TRHR antagonists.
Tox21 Assay Protocol Summary:
The TRHR-Hek293 cells were dispensed at 1500cells/4uL/well in 1536-well black-clear bottom plates using a Multidrop dispenser. After the assay plates were incubated at a 37 C/5% CO2 incubator for 18 hours, 4 uL of Dye-Loading Solution was added to each well. The plates were incubated at 37 C for 2 hours. For agonist mode, 23 nL of compounds dissolved in DMSO, positive controls or DMSO only was transferred to the assay plate by a pin tool. The fluorescence intensity in the plates was measured using FDSS 7000EX kinetic plate reader for 3 min at 1 sec intervals. For antagonist mode, 23 nL of compounds dissolved in DMSO, positive controls or DMSO only was transferred to the assay plate by a pin tool. After 5 min incubation at room temperature, 1 uL of TRH was added on the top of the cell/compound mixtures to achieve a final agonist concentration of 1 nM. The fluorescence intensity in the plates was measured using FDSS 7000EX kinetic plate reader for 3 min at 1 sec intervals. Each test compound was measured at 15 concentrations and in triplicates.
`O=C1C[C@@H]2OCC=C3CN4CC[C@]56c7ccccc7N1[C@H]5[C@H]2[C@H]3C[C@H]46` was tested, and the Potency was “inactive”.
`O=C1C2(Cl)C3(Cl)C4(Cl)C(Cl)(Cl)C5(Cl)C3(Cl)C1(Cl)C5(Cl)C24Cl` (stereo not given) was tested, and the Potency was 28.9 µM (active).
With `CC1CCCC1` the Potency was “inactive”.
With `COC(=O)N(OC)c1ccccc1COc1ccn(-c2ccc(Cl)cc2)n1` the Potency was “inactive”.
With `Brc1ccc(Oc2ccc(Br)cc2Br)c(Br)c1` the Potency was “inactive”.
`[O-][Cl+3]([O-])([O-])O` was tested, and the Potency was “inactive”.
For `c1csc(-c2ccc(-c3cccs3)s2)c1`, the Potency was “inactive”.
In the case of `Cc1cnc2c(C(=O)O)c(Cl)ccc2c1`, the Potency is reported as “inactive”.
With `CSC(=O)c1c(C(F)F)nc(C(F)(F)F)c(C(=O)SC)c1CC(C)C` the Potency was “inactive”.
In the case of `CC(C)=CC1C(C(=O)OC(C#N)c2cccc(Oc3ccccc3)c2)C1(C)C` (stereo not given), the Potency is reported as “inactive”.
For `c1ccc(Nc2ccc(Nc3ccccc3)cc2)cc1`, the Potency was “inactive”.
`O=[N+]([O-])C(Br)Br` was tested, and the Potency was “inactive”.
For `C=CCBr`, the Potency was “inactive”.
`CO/N=C(/C1=NOCCO1)c1ccccc1Oc1ncnc(Oc2ccccc2Cl)c1F` was tested, and the Potency was “inactive”.
In the case of `CN`, the Potency is reported as “inactive”.
`N#CSCc1ccccc1` was tested, and the Potency was “inactive”.
`Nc1c(Cl)c(Cl)c(Cl)c(Cl)c1Cl` was tested, and the Potency was “inactive”.
`CSSC` was tested, and the Potency was “inactive”.
With `COP(=S)(OC)Oc1nc(Cl)c(Cl)cc1Cl` the Potency was “inactive”.
For `CC#C[C@]1(O)CC[C@H]2[C@@H]3C[C@H](C)C4=CC(=O)CC[C@]4(C)[C@H]3CC[C@@]21C`, the Potency was “inactive”.
In the case of `CC(C)Br`, the Potency is reported as “inactive”.
In the case of `CCC(C)c1cccc(C(C)CC)c1O` (stereo not given), the Potency is reported as “inactive”.
For `CN1C(=O)[C@@H](NC(=O)c2cc3ccccc3[nH]2)N=C(c2ccccc2)c2ccccc21`, the Potency was “inactive”.
For `CCC(C)Nc1c([N+](=O)[O-])cc(C(C)(C)C)cc1[N+](=O)[O-]` (stereo not given), the Potency was “inactive”.
In the case of `O=C(N[C@H]1N=C(c2ccccc2F)c2cccc3c2N(CC3)C1=O)c1cc2ccccc2[nH]1`, the Potency is reported as “inactive”.
In the case of `Oc1ccc(Cl)c(Cl)c1`, the Potency is reported as “inactive”.
`CC(C)C(Br)C(=O)NC(N)=O` (stereo not given) was tested, and the Potency was “inactive”.
`COP(=O)(OC)Oc1ccc([N+](=O)[O-])cc1` was tested, and the Potency was “inactive”.
With `CCCCON=O` the Potency was “inactive”.
With `CN1[C@@H]2CC[C@H]1CC(O)C2` (stereo not given in full) the Potency was “inactive”.
In the case of `Oc1cc(Cl)c(Cl)c(Cl)c1Cl`, the Potency is reported as “inactive”.
`BrCCCBr` was tested, and the Potency was “inactive”.
For `CCOP(=O)(OCC)Oc1nc(Cl)c(Cl)cc1Cl`, the Potency was “inactive”.
For `FC(F)C(F)(F)OCC(Cn1cncn1)c1ccc(Cl)cc1Cl` (stereo not given), the Potency was “inactive”.
In the case of `O=[N+]([O-])c1ccccc1-c1ccccc1`, the Potency is reported as “inactive”.
`C#CCC1=C(C)C(OC(=O)C2C(C=C(C)C)C2(C)C)CC1=O` (stereo not given) was tested, and the Potency was “inactive”.
With `[O]=[Cr][O][Cr]=[O]` the Potency was “inactive”.
In the case of `C#CC1(O)CCCCC1`, the Potency is reported as “inactive”.
`BrCC(Br)(Br)Br` was tested, and the Potency was 15.7 µM (active).
For `CN1C2CCC(C)(C)C1CC(OC(=O)C(O)(c1cccs1)c1cccs1)C2` (stereo not given), the Potency was “inactive”.
